SW480 rerep: induces DNA re-replication in SW480 colon adenocarcinoma cells; Potency, µM (series often up to 46.1 µM), most hits filed as activators; AID 624297; SW480 DNA re-replication, Hoechst DNA content imaging, 48 h; hit rate 1.8% among 340,000; further: nearly all actives have a fitted effect of over 55% in size
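Per well, 250 cells were exposed to pinned compound for 48 hr. Nuclear DNA was visualised with Hoechst (40 min, 37 C) and total object intensity recorded by fluorescence scanning.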
ASM inhibitor: human S-ASM enzyme inhibition; P17405; Potency, µM (series often up to 57.5 µM), actives largely listed as inhibitors; placental ASM, HMU-PC fluorogenic substrate, 60 min; AID 504937; hit rate 0.006% among 340,000
Target sequence (P17405 47-631 limits assumed): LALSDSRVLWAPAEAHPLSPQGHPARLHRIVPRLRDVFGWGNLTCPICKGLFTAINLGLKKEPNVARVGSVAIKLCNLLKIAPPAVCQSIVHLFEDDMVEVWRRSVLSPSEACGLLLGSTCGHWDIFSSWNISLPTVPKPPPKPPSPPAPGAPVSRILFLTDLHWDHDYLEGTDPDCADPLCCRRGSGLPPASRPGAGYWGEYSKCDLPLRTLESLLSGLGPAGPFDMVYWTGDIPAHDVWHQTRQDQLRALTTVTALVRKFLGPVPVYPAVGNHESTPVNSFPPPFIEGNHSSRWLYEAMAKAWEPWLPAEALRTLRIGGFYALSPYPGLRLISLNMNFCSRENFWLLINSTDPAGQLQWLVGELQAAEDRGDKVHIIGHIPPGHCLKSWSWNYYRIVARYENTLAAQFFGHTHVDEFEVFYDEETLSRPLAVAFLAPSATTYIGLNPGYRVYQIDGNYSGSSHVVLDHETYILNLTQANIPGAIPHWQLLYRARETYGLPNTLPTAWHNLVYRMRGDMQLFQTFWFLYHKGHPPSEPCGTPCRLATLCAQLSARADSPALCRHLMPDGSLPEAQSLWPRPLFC
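Steps: dispense placental human ASM, pin compound, wait 10 min at room temperature, add HMU-PC0 substrate at 9 uM final, incubate 60 min at 37 °C, add stop solution raising pH to 10, read fluorescence.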
MCF10A rerep: DNA re-replication induction in MCF 10a cells | MCF 10A DNA re-replication, Hoechst nuclear intensity, 48 h | Potency, µM (doses to about 46.1 µM), actives largely listed as activators | hit rate 2.9% among 350,000 | AID 624296; further: nearly all actives have a fitted effect of over 50% in size
KB-3-1 cytotox: kills parental KB-3-1 adenocarcinoma cells; Potency, µM (doses to about 46.1 µM), hits mostly cytotoxic; KB-3-1 viability, CellTiter-Glo ATP luminescence, 72 h; hit rate 1.4% among 400,000; further: nearly all actives have a fitted effect of over 60% in size
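Using CellTiter-Glo luminescence, growth of non-resistant KB-3-1 adenocarcinoma cells is assessed 72 h after pin-tool compound addition at 37 °C. Normalized responses across the concentration series yield fitted curves.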
Giardia killer: kills Giardia lamblia; AID 540267; Giardia lamblia trophozoite viability; activity change, % at 7.66 µM, hits read low; hit rate 0.15% among 340,000; in the data active means activity change below about -80%; inconclusive means between about -30% and that limit;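 further: parasites exposed to compound for two days anaerobically before the ATP read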
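Anaerobic 48 hrs incubation at 37 deg C of 100 trophozoites/well with test compounds; ATPLite 1-Step luminescence, 15-30 min RT, reports cellular ATP as viability.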
KB-V1 MDR tox: kills drug-selected multidrug resistant KB-V1 cells. KB-V1 MDR cells viability, CellTiter-Glo, 72 h. Potency, µM (doses to about 46.1 µM), most hits filed as cytotoxic. hit rate 3.4% among 400,000; further: nearly all actives have a fitted effect of over 60% in size
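Cytotoxicity via CellTiter-Glo luminescence after 72 h compound exposure at 37 degrees C. Cells: drug-selected KB-V1 line, DMEM phenol-red free plus 10% FBS. Compounds tested at multiple concentrations; normalized data fitted to concentration-effect curves.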
Hits are given with their value; i = inactive; ? = inconclusive; nt = no result shown; [ ] = remark or other dose. Hits are enriched below; roughly 6.9% of the tested compounds scored in any of these assays. Unless noted, the call rests on the fitted dose curve; in most records, active means well fitted curve in the direction sought with a large enough effect; inconclusive means small, poorly fitted or top-dose-only effect, or another doubt; inactive means no such curve, though single readings can be large; an effect the other way counts as inactive or inconclusive.

SMILES | SW480 rerep | ASM inhibitor | MCF10A rerep | KB-3-1 cytotox | Giardia killer | KB-V1 MDR tox
Cc1ccc(N(Cc2cc3ccccc3[nH]c2=O)C(=O)c2cccs2)cc1C | ? | i | i | i | i | ?
Cc1ccc(-n2c(Cl)c(Cl)nc(Cl)c2=O)cc1 | 8.2µM | i | 1.8µM | ? | i | i
O=C(CSc1ccc(-c2ccc(F)cc2)nn1)N1CCCCC1 | i | i | i | i | i | i
c1ccc2[nH]c(CN3CCN(c4ncnc5c4oc4ccccc45)CC3)nc2c1 | i | i | i | i | i | i
COc1cc(C(=O)NCCNc2nc3c(C)cccc3cc2C#N)cc(OC)c1OC | nt | nt | nt | i | nt | ?
CCN(CC)c1ccc(C(=O)OCC(=O)Nc2cc(C)on2)cc1 | i | i | i | i | i | i
Cc1ccc(C)n1-c1nnc(N2CCCC(C(=O)NCc3cccc(F)c3)C2)s1 (configuration not stated) | nt | nt | nt | i | nt | i
CC(C)C1CC(CCNCc2ccc(N(C)C)cc2)(c2ccccc2)CCO1 (configuration not stated) | i | i | ? | 20.6µM | i | ?
COc1ccc(C(=O)COC(=O)c2cc(-c3ccccc3)nc3c(C)cccc23)cc1 | nt | nt | nt | i | nt | i
N#Cc1ccc(/C=C\c2nccc3c2[nH]c2ccccc23)cc1 | 2.06µM | i | ? | i | i | i
Clc1cccc(CNc2nnnn2-c2ccccc2)c1 | i | i | ? | ? | i | 23.1µM
O=C(C=Cc1cccc(Cl)c1)c1ccccc1 | 15µM | i | 18µM | ? | i | ?
N#Cc1c(C#N)c(SSc2c(C#N)c(C#N)c(N)n2-c2ccccc2)n(-c2ccccc2)c1N | ? | i | i | i | i | ?
C/C=C1\NC(=O)[C@H](CC(N)=O)N(C)C(=O)C([C@@H](C)O)NC(=O)C(CCCc2ccc(OC)cc2)NC(=O)[C@H](C(C)C)NC(=O)/C(=C\C)NC(=O)[C@H](O)[C@@H](C[C@@H](O)CCCCCCC)NC(=O)[C@H](C)NC(=O)CN(C)C(=O)[C@H](CCC(N)=O)NC1=O (some centres not stated) | ? | i | 18.4µM | 16.4µM | i | i
Cc1nc2c(-c3ccccc3)c(C)nn2c(C)c1CCC(=O)NCc1cccc(Cl)c1 | nt | nt | nt | i | nt | i
COc1ccc[n+](CC(=O)c2ccc(F)cc2)c1 | nt | nt | nt | ? | nt | i
CCCn1c(NC(=O)c2ccco2)nc2ccccc21 | i | i | i | i | i | 15µM
NC(=O)C1CCN(c2ncc(-c3cccc(N4CCCCC4)c3)s2)CC1 | nt | nt | nt | i | nt | i
COc1ccccc1Nc1nc(-c2ccccc2F)nc2ccccc12 | nt | nt | nt | ? | nt | 8.2µM
O=C1CC(c2ccco2)Cc2[nH]c(=O)c(C(=O)Nc3ccccc3)cc21 (configuration not stated) | nt | nt | nt | i | nt | i
CCOC(=O)N1CCN(C(=O)c2ccc(CNS(=O)(=O)c3ccc(OC)cc3)cc2)CC1 | i | i | i | i | i | i
O=C(Nc1ccccc1)N1CCC(C(=O)N2CCCC(C(F)(F)F)C2)CC1 (configuration not stated) | i | i | i | nt | i | nt
COc1ccc(CCN2C(=O)CC(C(N)=O)SC2=Nc2ccccc2)cc1OC (configuration not stated) | i | i | i | i | i | 21µM
Cc1nn(Cc2ccc(F)cc2)c(C)c1NC(=O)c1cnn2c1NC(c1ccccc1)CC2C(F)(F)F (configuration not stated) | i | i | i | i | i | i
O=C(CC1Nc2ccccc2NC1=O)Nc1cc(Cl)cc(Cl)c1 (configuration not stated) | 1.8µM | i | ? | i | i | i
SMILES | SW480 rerep | ASM inhibitor | MCF10A rerep | KB-3-1 cytotox | Giardia killer | KB-V1 MDR tox
COc1ccc2c(c1)c1nc3ccccc3nc1n2Cc1ccc(OC)c(OC)c1 | i | i | 8.2µM | i | i | i
Cc1cc(=O)[nH]c2c1c(C)nn2C1CCOC(C)(C)C1 (configuration not stated) | 6.51µM | i | i | i | i | i
CCc1ccc(-c2nc(CN3CCC(C(=O)NCCN(CC)c4ccccc4)CC3)c(C)o2)cc1 | ? | i | ? | i | i | 4.6µM
CCOC(=O)c1c(S(=O)(=O)N2CCC(C(=O)NCc3cccc(OC)c3)CC2)c(C)n(C)c1C | nt | nt | nt | i | nt | i
Cn1cnc2nc(Cl)nc(Cl)c21 | 1.3µM | i | 7.3µM | 3.3µM | i | 3.7µM
CC(C)OCc1cc(CN2CCN(c3ccccc3)CC2)c(O)c2ncccc12 | nt | nt | nt | ? | nt | 6.5µM
CC(C(=O)NCc1ccccc1)N1Cc2ccccc2C1=O (configuration not stated) | nt | nt | nt | i | nt | i
CC1=CN2C(=N)/C(=C/c3ccco3)C(=O)N=C2S1 | i | i | i | i | i | i
CC(=O)NC(c1cc(Cl)c2cccnc2c1O)C1CC1 (configuration not stated) | 1.3µM | i | ? | i | i | 16µM
CCN(C(=O)COC(=O)c1ccccc1Oc1ccccc1)c1c(N)n(Cc2ccccc2)c(=O)[nH]c1=O | i | i | i | i | i | i
COc1ccc(NC(=O)CSc2nnc(-c3nonc3NC(C)=O)n2C)cc1Cl | nt | nt | nt | i | nt | i
N#Cc1ccc(-c2csc(NC(=O)/C=C/c3cccs3)n2)cc1 | i | i | ? | i | i | i
CC(=O)c1ccc(N2CCN(C(=O)CCS(=O)(=O)c3ccc4c(c3)oc(=O)n4C)CC2)cc1 | nt | nt | nt | i | nt | i
COc1cccc(OCC(Cn2cnc3ccccc32)OC(C)=O)c1 (configuration not stated) | i | i | i | i | i | 16µM
O=C(NCc1cccnc1)C(=O)NCC(c1ccco1)N1CCOCC1 (configuration not stated) | i | i | i | i | i | i
CO/N=C1\CCCc2c(C(=O)NN)sc(SC)c21 | ? | i | 16µM | i | i | i
O=C(CNCc1ccc(Cl)cc1)Nc1ccc(C(=O)N2CCCCC2)cc1 | i | i | i | i | i | i
CN(Cc1nc2ccccc2c(=O)[nH]1)Cc1nc2ccsc2c(=O)[nH]1 | 21µM | i | i | i | i | i
O=C(c1cccs1)N1N=C(c2ccccc2)CC1c1ccc(O)cc1 (configuration not stated) | i | i | ? | i | i | 13µM
COC(=O)c1sccc1NC(=O)CN(C)NS(=O)(=O)c1ccc(F)cc1 | 13µM | i | ? | i | i | ?
O=[N+]([O-])c1ccc(Sc2nnnn2-c2ccccc2)nc1 | 6.51µM | i | 3.66µM | ? | i | ?
CC(=O)N1CCN(c2cccc(Nc3nn4c(=O)c5ccccc5nc4s3)c2)CC1 | nt | nt | nt | i | nt | i
CCCCn1c(N)c(N(CCOC)C(=O)CCCc2nc3ccccc3c(=O)[nH]2)c(=O)[nH]c1=O | 23µM | i | i | ? | i | i
Cc1ccc(C(=O)Nc2ccc(Cc3ccncc3)cc2)cc1[N+](=O)[O-] | i | i | i | ? | i | 5.8µM
N#Cc1ccc(C(=O)N2CCN(C(=O)C3CCCO3)CC2)cc1 (configuration not stated) | i | i | i | i | i | i
CN(CCCNC(=O)c1cc2c(Cl)nc3ccccc3c2s1)Cc1ccccc1 | 20.6µM | i | ? | i | i | i
O=[N+]([O-])c1ccc(C(O)CN=Cc2ccc(O)cc2O)cc1 (configuration not stated) | i | i | 16.4µM | i | i | i

Screens (PubChem BioAssay)
